Source: PubChem
A selection: hits, their analogues and other compounds. The true share with any hit is near 4.6%.
PfHsp90 set2: growth inhibition of PfHsp90-expressing yeast, primary screen, antimalarial PfHsp90 inhibitor project, S. cerevisiae, BacTiter-Glo luminescence, single point, set 2; BacTiter-Glo ATP, 48 h; yeast lacking PDR1 and PDR3 efflux regulators; inhibition, % at 9.4 µM; hit rate 0.32% among 310,000; AID 504621, 2011;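 active = every replicate shows inhibition above about 80%, whatever the replicate mean, limit read from the data; inconclusive = mean inhibition reaches the set limit but some replicate falls short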
V-ATPase pH: regulators of yeast V-ATPase proton pumping, primary screen, pHLuorin cytosolic pH fluorescence; S. cerevisiae; response, % at 10 µM; hit rate 0.37% among 350,000; AID 504577, 2011; in the data active = response mostly above about 7.3%, no sharp cut-off; inactive = mostly below about 5.4%; also: actives read high
TIM10 inh: growth inhibitors of isogenic TIM10 control yeast, primary screen, counter-screen for tim10-1 yeast inhibitor project, luminescence, uHTS | AID 463195, 2010 | S. cerevisiae TIM10 strain growth, BacTiter-Glo luminescence, 24 h | hit rate 1.4% among 330,000 | inhibition, % at 10 µM;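 active = inhibition of 40% or more at the single tested concentration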;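 also: wild-type TIM10 isogenic control strain grown at permissive 25 °C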
SKKanGAS inh: S. pyogenes SKKanGAS growth inhibitors in kanamycin, primary screen, streptokinase expression inhibitor project, SKKanGAS strain, BacTiter-Glo luminescence | 6 h | inhibition, % at 7.5 µM | hit rate 1.3% among 300,000;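 active = mean replicate score, as percent of positive control median, at least 50; inconclusive = mean below 50 but one replicate at or above 50; inactive = mean and every replicate below 50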;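 also: strain carries kanamycin resistance gene driven by streptokinase promoter and grows in 40 µg/ml kanamycin; loss of luminescence reflects streptokinase promoter inhibition or plain growth inhibition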
tim23-1 inh: growth inhibitors of tim23-1 mutant yeast, primary screen, luminescence, uHTS; inhibition, % at 20 µM; S. cerevisiae tim23-1 growth, BacTiter-Glo luminescence, 24 h; hit rate 1.3% among 330,000; AID 463212, 2010;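 active = growth inhibition of the mutant yeast at or above 50%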;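 also: temperature-sensitive mutant grown at 25 °C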
tim10-1 inh: growth inhibitors of tim10-1 mutant yeast, primary screen, luminescence, uHTS | S. cerevisiae tim10-1 ts strain growth, BacTiter-Glo, 24 h | hit rate 2.2% among 330,000 | inhibition, % at 20 µM | AID 463190, 2010;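 active = inhibition of at least 40%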;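 also: mutant grown at 25 °C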
TIM10 conf: growth inhibitors of wild-type TIM10 yeast, confirmation, counter-screen for tim10-1 synthetic lethality project, single concentration, luminescence, S. cerevisiae; shares compounds with TIM10 inh; S. cerevisiae tim10 strain growth, BacTiter-Glo luminescence, 24 h; inhibition, % at 10 µM; hit rate 63% among 4,600; AID 463215, 2010;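 active = inhibition of yeast growth at or above a set limit in either of two replicates at 10 µM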; also: this counterscreen used the strain with wild-type TIM10
tim23-1 confirm: tim23-1 mutant yeast growth inhibitors, confirmation, luminescence, single concentration. hit rate 83% among 4,400. inhibition, % at 20 µM. shares compounds with tim23-1 inh. S. cerevisiae tim23-1 growth, BacTiter-Glo luminescence, 24 h;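 active = inhibition above about 39% in either of two replicate wells at 20 µM, limit read from the data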;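 also: temperature-sensitive tim23-1 mutant grown at 25 °C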
Hits are given with their value.

How did O=S(=O)(c1ccc(OC(F)(F)F)cc1)N1CCCC(N2CCOCC2)C1 (stereo not drawn) do in these assays?
PfHsp90 set2: inactive; V-ATPase pH: inactive; TIM10 inh: inactive; SKKanGAS inh: inactive; tim23-1 inh: inactive; tim10-1 inh: inactive

Results for Oc1ccc(/C=N/Nc2ncc(Br)cn2)c(O)c1 ?
PfHsp90 set2: inactive; V-ATPase pH: inactive; TIM10 inh: 67; SKKanGAS inh: inactive; tim23-1 inh: 70; tim10-1 inh: inactive; TIM10 conf: inactive; tim23-1 confirm: 67

What do the screens show for `Brc1ccc2ncnc(Nc3cccc4ccccc34)c2c1`?
PfHsp90 set2: inactive; V-ATPase pH: inactive; TIM10 inh: 41; SKKanGAS inh: inactive; tim23-1 inh: 73; tim10-1 inh: inactive; TIM10 conf: inactive; tim23-1 confirm: 47

How did O=C(Nc1cccc(Br)c1)c1cc2ccccc2o1 do in these assays?
PfHsp90 set2: inactive; V-ATPase pH: inactive; TIM10 inh: 47; SKKanGAS inh: inactive; tim23-1 inh: 53; tim10-1 inh: inactive; TIM10 conf: 49; tim23-1 confirm: 62

Results for Cc1nc2ccccn2c1C(=O)N=Nc1c(O)[nH]c2ccccc12 ?
PfHsp90 set2: inactive; V-ATPase pH: inactive; TIM10 inh: inactive; SKKanGAS inh: inactive; tim23-1 inh: inactive; tim10-1 inh: inactive

What do the screens show for `CC1=NN(c2ccc(C(=O)O)cc2)C(=O)/C1=C/c1ccc(-c2ccccc2F)o1`?
PfHsp90 set2: inactive; V-ATPase pH: inactive; TIM10 inh: 43; SKKanGAS inh: inactive; tim23-1 inh: 62; tim10-1 inh: inactive; TIM10 conf: inactive; tim23-1 confirm: 39

Results for CCOC(=O)c1cccc(NC(=O)CCc2ccccc2)c1 ?
V-ATPase pH: inactive; TIM10 inh: inactive; SKKanGAS inh: inactive; tim23-1 inh: 61; tim10-1 inh: inactive; tim23-1 confirm: inactive

What do the screens show for `Cc1ccccc1OCC(=O)O/N=C(\N)Cc1ccc(Cl)cc1`?
PfHsp90 set2: inactive; V-ATPase pH: inactive; TIM10 inh: 83.8; SKKanGAS inh: inactive; tim23-1 inh: 81.9; tim10-1 inh: inactive; TIM10 conf: 79.4; tim23-1 confirm: 59.5

How did CCCCN(C(=O)c1ccc2c(c1)OCO2)c1c(N)n(CCCC)c(=O)[nH]c1=O do in these assays?
V-ATPase pH: inactive; TIM10 inh: inactive; SKKanGAS inh: inactive; tim23-1 inh: 52; tim10-1 inh: inactive; tim23-1 confirm: 53

What do the screens show for `O=C(NCc1cccc(Br)c1)c1cc(-c2ccccc2)nn1CC1CC(c2cccc([N+](=O)[O-])c2)=NO1` (stereo not drawn)?
V-ATPase pH: inactive; TIM10 inh: inactive; SKKanGAS inh: inactive; tim23-1 inh: inactive; tim10-1 inh: inactive

What do the screens show for `Cc1nc2scc(C)n2c(=O)c1S(=O)(=O)NCCc1ccccc1`?
PfHsp90 set2: inactive; V-ATPase pH: inactive; TIM10 inh: inactive; SKKanGAS inh: inactive; tim23-1 inh: inactive; tim10-1 inh: inactive

What do the screens show for `COCCCNC(=O)CN(c1ccc(F)cc1)S(=O)(=O)c1ccc2c(c1)OCCO2`?
PfHsp90 set2: inactive; V-ATPase pH: inactive; TIM10 inh: inactive; SKKanGAS inh: inactive; tim23-1 inh: inactive; tim10-1 inh: inactive

How did N#C/C(=C(/O)c1ccccc1F)c1nc2cc(C(F)(F)F)ccc2s1 do in these assays?
PfHsp90 set2: inactive; V-ATPase pH: inactive; TIM10 inh: inactive; SKKanGAS inh: inactive; tim23-1 inh: inactive; tim10-1 inh: inactive

How did COc1cc(NC(=O)C2CC(c3c(F)cccc3Cl)=NO2)c(OC)cc1Cl (stereo not drawn) do in these assays?
PfHsp90 set2: inactive; V-ATPase pH: inactive; TIM10 inh: inactive; SKKanGAS inh: inactive; tim23-1 inh: inactive; tim10-1 inh: inactive

Results for CC(C)Cc1cc(C(=O)N2N=C(C(F)F)CC2(O)C(F)F)c2ccccc2n1 (stereo not drawn) ?
V-ATPase pH: inactive; TIM10 inh: inactive; SKKanGAS inh: inactive; tim23-1 inh: inactive; tim10-1 inh: inactive

Results for CC(C)(C)c1ccc(OCCNC(=S)Nc2ccccc2)cc1 ?
PfHsp90 set2: inactive; V-ATPase pH: inactive; TIM10 inh: 54.0; SKKanGAS inh: inactive; tim23-1 inh: inactive; tim10-1 inh: inactive; TIM10 conf: 39.1

How did O=C(/C=C/Sc1ccccc1)c1ccccc1 do in these assays?
PfHsp90 set2: inactive; V-ATPase pH: inactive; TIM10 inh: 59.2; SKKanGAS inh: inactive; tim23-1 inh: 66.5; tim10-1 inh: inactive; TIM10 conf: 64.8; tim23-1 confirm: 80.8

Results for CCOC(=O)COn1c(=O)c(C)[n+]([O-])c2ccccc21 ?
PfHsp90 set2: inactive; V-ATPase pH: inactive; TIM10 inh: inactive; SKKanGAS inh: inactive; tim23-1 inh: inactive; tim10-1 inh: inactive

How did COc1cc([N+](=O)[O-])ccc1NC(=S)NNC(=O)CCC(=O)Nc1ccccc1Cl do in these assays?
PfHsp90 set2: inactive; V-ATPase pH: inactive; TIM10 inh: inactive; SKKanGAS inh: inactive; tim23-1 inh: inactive; tim10-1 inh: inactive

Results for O=C(O)Cc1cccc(=O)c(O)c1C(=O)O ?
PfHsp90 set2: inactive; V-ATPase pH: inactive

How did Cc1ccc(S(=O)(=O)N2CCOCC2)cc1NC(=O)COc1ccccc1Cc1ccccc1 do in these assays?
PfHsp90 set2: inactive; V-ATPase pH: inactive; TIM10 inh: inactive; tim23-1 inh: inactive; tim10-1 inh: inactive

Results for Cc1ccc(NC(=O)CSc2nc(O)cc(=O)n2C)cc1 ?
PfHsp90 set2: inactive; V-ATPase pH: inactive; TIM10 inh: inactive; SKKanGAS inh: inactive; tim23-1 inh: inactive; tim10-1 inh: inactive

Results for N/C(=N\OC(=O)c1ccc(Cl)cc1Cl)c1ccc(Cl)cc1 ?
PfHsp90 set2: inactive; V-ATPase pH: inactive; TIM10 inh: 78.9; SKKanGAS inh: inactive; tim23-1 inh: 82.3; tim10-1 inh: inactive; TIM10 conf: 84.7; tim23-1 confirm: 66.7

What do the screens show for `CCC(=O)Nc1ccccc1Sc1ncnc2scc(-c3ccccc3)c12`?
PfHsp90 set2: inactive; V-ATPase pH: inactive; TIM10 inh: 43; SKKanGAS inh: inactive; tim23-1 inh: 57; tim10-1 inh: inactive; TIM10 conf: 32; tim23-1 confirm: 50

How did Cc1ccc2nc(-c3ccccc3N)[nH]c2c1 do in these assays?
PfHsp90 set2: inactive; V-ATPase pH: inactive; TIM10 inh: 44; SKKanGAS inh: inactive; tim23-1 inh: 67; tim10-1 inh: inactive; TIM10 conf: inactive; tim23-1 confirm: inactive

What do the screens show for `Cc1ccc(/C=N/NC(=O)c2c(-c3ccccc3)noc2C)c(O)c1`?
V-ATPase pH: inactive; TIM10 inh: 43.2; SKKanGAS inh: inactive; tim23-1 inh: 56.7; tim10-1 inh: inactive; TIM10 conf: inactive; tim23-1 confirm: 41.7
